# Reference: PubChem BioAssay AID1159580 (chemical genetic matrix, 2015)
# In all, about 5,500 compounds went through this assay and about 2,000 (36%) were called active. Inconclusive results (about 18%) are left out. The list shows a part of the results. A number with no mark means an inactive call. Cut-off read from the data, not from the text of the source: active = normalized growth mostly below about 0.91 (no sharp cut-off); inconclusive = no clear call, values can overlap the other calls; inactive = mostly above about 0.92.
# Test: chemical genetic growth profiling, strain panel (AID 1159580);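 note: tested at 20 µM; growth read once vehicle control cultures reached saturation at 30 °C; 1 = growth at the plate median or of vehicle wells; lower values mean less growth of the strain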
# Settings: growth OD
structure (smiles),measurement,setting,value
CC1CC[C@@]2(OC1)O[C@H]1CC3C4CC[C@@H]5C[C@@H](O)CC[C@]5(C)C4CC[C@]3(C)[C@H]1[C@@H]2C (some centres not stated),normalized growth,"S. cerevisiae deletion strains, locus YJR066W, strain TOR1, active compounds read low",0.937
same,normalized growth,"S. cerevisiae deletion strains, locus YJR075W, strain HOC1, active compounds read low",1.03
same,normalized growth,"S. cerevisiae deletion strains, locus YKL009W, strain mrt4, active compounds read low",0.988
same,normalized growth,"S. cerevisiae deletion strains, locus YKL068W, active compounds read low",0.985
same,normalized growth,"S. cerevisiae deletion strains, locus YKL085W, strain MDH1 (second series), active compounds read low",0.969
same,normalized growth,"S. cerevisiae deletion strains, locus YKL085W, strain MDH1, active compounds read low",0.969
same,normalized growth,"S. cerevisiae deletion strains, locus YKL160W, strain elf1, active compounds read low",1.02
same,normalized growth,"S. cerevisiae deletion strains, locus YKL190W, strain CNB1, active compounds read low",1.03
same,normalized growth,"S. cerevisiae deletion strains, locus YKR001C, strain vps1, active compounds read low",1.01
same,normalized growth,"S. cerevisiae deletion strains, locus YKR026C, strain gcn3, active compounds read low",1.03
same,normalized growth,"S. cerevisiae deletion strains, locus YKR091W, strain srl3, active compounds read low",1.11 [resistant] (active)
same,normalized growth,"S. cerevisiae deletion strains, locus YLL001W, strain dnm1, active compounds read low",1.18 [resistant] (active)
same,normalized growth,"S. cerevisiae deletion strains, locus YLL026W, active compounds read low",1.02
same,normalized growth,"S. cerevisiae deletion strains, locus YLL041C, strain sdh2, active compounds read low",1.02
same,normalized growth,"S. cerevisiae deletion strains, locus YLR027C, strain aat2, active compounds read low",1.05
same,normalized growth,"S. cerevisiae deletion strains, locus YLR039C, strain RIC1, active compounds read low",1.09
same,normalized growth,"S. cerevisiae deletion strains, locus YLR058C, strain SHM2, active compounds read low",1.04
same,normalized growth,"S. cerevisiae deletion strains, locus YLR102C, strain apc9, active compounds read low",1.01
same,normalized growth,"S. cerevisiae deletion strains, locus YLR113W, strain HOG1, active compounds read low",0.996
same,normalized growth,"S. cerevisiae deletion strains, locus YLR221C, strain rsa3, active compounds read low",1.03
same,normalized growth,"S. cerevisiae deletion strains, locus YLR258W, strain gsy2, active compounds read low",1.03
same,normalized growth,"S. cerevisiae deletion strains, locus YLR262C, strain YPT6 (second series), active compounds read low",0.987
same,normalized growth,"S. cerevisiae deletion strains, locus YLR268W, strain sec22, active compounds read low",1.02
same,normalized growth,"S. cerevisiae deletion strains, locus YLR320W, strain mms22, active compounds read low",1.04
same,normalized growth,"S. cerevisiae deletion strains, locus YLR330W, strain CHS5, active compounds read low",1.02
same,normalized growth,"S. cerevisiae deletion strains, locus YLR342W, strain FKS1 (second series), active compounds read low",1.03
same,normalized growth,"S. cerevisiae deletion strains, locus YLR342W, strain FKS1, active compounds read low",1.03
same,normalized growth,"S. cerevisiae deletion strains, locus YLR357W, strain rsc2, active compounds read low",1.45 [resistant] (active)
same,normalized growth,"S. cerevisiae deletion strains, locus YLR370C, strain arc18, active compounds read low",1.02
same,normalized growth,"S. cerevisiae deletion strains, locus YLR371W, strain rom2, active compounds read low",1.01
same,normalized growth,"S. cerevisiae deletion strains, locus YLR384C, strain iki3, active compounds read low",1.01
same,normalized growth,"S. cerevisiae deletion strains, locus YLR418C, strain cdc73, active compounds read low",1.04
same,normalized growth,"S. cerevisiae deletion strains, locus YML016C, strain PPZ1, active compounds read low",1.02
same,normalized growth,"S. cerevisiae deletion strains, locus YML032C, strain rad52, active compounds read low",1.01
same,normalized growth,"S. cerevisiae deletion strains, locus YML120C, strain ndi1, active compounds read low",1.04
same,normalized growth,"S. cerevisiae deletion strains, locus YML124C, strain tub3, active compounds read low",0.998
same,normalized growth,"S. cerevisiae deletion strains, locus YMR058W, strain fet3, active compounds read low",1.02
same,normalized growth,"S. cerevisiae deletion strains, locus YMR078C, strain ctf18, active compounds read low",0.998
same,normalized growth,"S. cerevisiae deletion strains, locus YMR125W, strain sto1, active compounds read low",1.04
same,normalized growth,"S. cerevisiae deletion strains, locus YMR129W, active compounds read low",1.01
same,normalized growth,"S. cerevisiae deletion strains, locus YMR205C, strain PFK2, active compounds read low",1.02
same,normalized growth,"S. cerevisiae deletion strains, locus YMR223W, strain ubp8, active compounds read low",1
same,normalized growth,"S. cerevisiae deletion strains, locus YMR231W, strain pep5, active compounds read low",1.02
same,normalized growth,"S. cerevisiae deletion strains, locus YMR307W, strain GAS1, active compounds read low",1.21
same,normalized growth,"S. cerevisiae deletion strains, locus YNL067W, strain RPL9B, active compounds read low",1.03
same,normalized growth,"S. cerevisiae deletion strains, locus YNL071W, strain lat1, active compounds read low",1.04
same,normalized growth,"S. cerevisiae deletion strains, locus YNL183C, strain NPR1, active compounds read low",0.941
same,normalized growth,"S. cerevisiae deletion strains, locus YNL209W, strain ssb2, active compounds read low",1.01
same,normalized growth,"S. cerevisiae deletion strains, locus YNL233W, strain BNI4, active compounds read low",1.07
same,normalized growth,"S. cerevisiae deletion strains, locus YNL248C, strain rpa49, active compounds read low",1.02
same,normalized growth,"S. cerevisiae deletion strains, locus YNL250W, strain rad50, active compounds read low",1.05
same,normalized growth,"S. cerevisiae deletion strains, locus YNL271C, strain bni1, active compounds read low",1
same,normalized growth,"S. cerevisiae deletion strains, locus YNL298W, strain CLA4, active compounds read low",1.05
same,normalized growth,"S. cerevisiae deletion strains, locus YNL307C, strain MCK1, active compounds read low",1
same,normalized growth,"S. cerevisiae deletion strains, locus YNL322C, strain KRE1 (second series), active compounds read low",1.05
same,normalized growth,"S. cerevisiae deletion strains, locus YNL322C, strain KRE1, active compounds read low",1.02
same,normalized growth,"S. cerevisiae deletion strains, locus YNR049C, strain mso1, active compounds read low",1.02
same,normalized growth,"S. cerevisiae deletion strains, locus YNR052C, strain pop2, active compounds read low",0.995
same,normalized growth,"S. cerevisiae deletion strains, locus YOL012C, strain htz1",1.12
same,normalized growth,"S. cerevisiae deletion strains, locus YOL147C, strain pex11, active compounds read low",1.03
same,normalized growth,"S. cerevisiae deletion strains, locus YOR001W, strain rrp6, active compounds read low",1.05
same,normalized growth,"S. cerevisiae deletion strains, locus YOR061W, strain CKA2, active compounds read low",1.02
same,normalized growth,"S. cerevisiae deletion strains, locus YOR069W, strain VPS5, active compounds read low",1.02
same,normalized growth,"S. cerevisiae deletion strains, locus YOR070C, strain gyp1, active compounds read low",1.01
same,normalized growth,"S. cerevisiae deletion strains, locus YOR080W, strain dia2, active compounds read low",1.02
same,normalized growth,"S. cerevisiae deletion strains, locus YOR083W, strain WHI5, active compounds read low",1.02
same,normalized growth,"S. cerevisiae deletion strains, locus YOR106W, strain vam3, active compounds read low",1.04
same,normalized growth,"S. cerevisiae deletion strains, locus YOR136W, strain idh2, active compounds read low",1.01
same,normalized growth,"S. cerevisiae deletion strains, locus YOR144C, strain elg1, active compounds read low",1
same,normalized growth,"S. cerevisiae deletion strains, locus YOR184W, strain ser1, active compounds read low",1
same,normalized growth,"S. cerevisiae deletion strains, locus YOR231W, strain MKK1, active compounds read low",0.99
same,normalized growth,"S. cerevisiae deletion strains, locus YOR265W, strain rbl2, active compounds read low",1.01
same,normalized growth,"S. cerevisiae deletion strains, locus YOR270C, strain vph1, active compounds read low",1.14
same,normalized growth,"S. cerevisiae deletion strains, locus YOR290C, strain snf2, active compounds read low",1.1
same,normalized growth,"S. cerevisiae deletion strains, locus YOR316C, strain cot1, active compounds read low",0.992
same,normalized growth,"S. cerevisiae deletion strains, locus YPL051W, strain arl3, active compounds read low",1.02
same,normalized growth,"S. cerevisiae deletion strains, locus YPL078C, strain atp4, active compounds read low",1.05
same,normalized growth,"S. cerevisiae deletion strains, locus YPL106C, strain sse1, active compounds read low",1.02
same,normalized growth,"S. cerevisiae deletion strains, locus YPL240C, strain hsp82, active compounds read low",1.02
same,normalized growth,"S. cerevisiae deletion strains, locus YPL241C, strain CIN2, active compounds read low",1.03
same,normalized growth,"S. cerevisiae deletion strains, locus YPL256C, strain CLN2, active compounds read low",0.984
same,normalized growth,"S. cerevisiae deletion strains, locus YPR119W, strain clb2, active compounds read low",1.01
same,normalized growth,"S. cerevisiae deletion strains, locus YPR141C, strain kar3, active compounds read low",1
same,normalized growth,"S. cerevisiae deletion strains, locus YPR163C, strain tif3, active compounds read low",1.01
same,normalized growth,"S. cerevisiae deletion strains, locus YPR167C, strain met16, active compounds read low",1.02
same,normalized growth,"S. cerevisiae deletion strains, strain wtn01, active compounds read low",1.01
same,normalized growth,"S. cerevisiae strains, strain wild type, active compounds read low",1.05
